Unmarked numbers belong to inactive results. The source made the active and inactive calls. Cut-off read from the data, not from the text of the source, unless noted: active = inhibition above about 44%; inactive = the rest.

The target of one test is Steroidogenic factor 1 (Homo sapiens) (UniProt Q13285). The test is described as follows: SF1 (NR5A1) inverse agonists, counter-screen for LRH-1 inverse agonist project, cell-based, luminescence, high throughput (AID 651614).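 Note: cells cotransfected with StAR promoter reporter and SF1 expression vector; 0% = vehicle on cells with receptor and 100% = vehicle on cells lacking receptor.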 The settings on record: cell-based SF1 luciferase reporter, at 3.6 µM, active compounds read high.
Chain of Steroidogenic factor 1 (Homo sapiens) (Q13285 whole entry, looked up): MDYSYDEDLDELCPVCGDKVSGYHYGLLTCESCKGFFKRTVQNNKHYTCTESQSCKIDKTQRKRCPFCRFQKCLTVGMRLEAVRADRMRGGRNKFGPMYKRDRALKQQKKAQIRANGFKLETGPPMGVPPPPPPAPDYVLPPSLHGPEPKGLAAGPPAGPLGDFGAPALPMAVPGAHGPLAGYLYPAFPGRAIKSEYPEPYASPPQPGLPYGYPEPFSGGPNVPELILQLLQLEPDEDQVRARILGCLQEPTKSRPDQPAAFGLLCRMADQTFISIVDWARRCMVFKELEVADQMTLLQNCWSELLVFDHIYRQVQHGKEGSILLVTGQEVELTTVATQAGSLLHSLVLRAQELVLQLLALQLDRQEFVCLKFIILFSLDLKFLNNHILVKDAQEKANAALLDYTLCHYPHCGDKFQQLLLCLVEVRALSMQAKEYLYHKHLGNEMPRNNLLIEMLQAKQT
For `Cc1ccc(C(O)(C(=O)NN(C(=O)c2ccccc2)c2ccccc2)c2ccc(C)cc2)cc1`, the inhibition was 62.9% (active).
Same read-out and setting: under `O=C(Cn1cnc2c(nnn2-c2ccccc2)c1=O)NCCc1ccccc1` stands 51% (active); under `CC(=O)Nc1ccc(NC(=O)COC(=O)Cc2c[nH]c3ccccc23)cc1`, 53.8% (active); under `COc1cc2c(cc1OC)CN(C(=O)c1cc(=O)c3ccccc3o1)CC2`, 40.7%.
On the same count and under the same terms, for `COCc1cc(C)n(CC(=O)Nc2ccc(N3CCOCC3)c(Cl)c2)c(=O)c1C#N` the value was 40.9%.
The same measure, in the same setting: for `Cc1cc(C(=O)NC2CCCc3c2cnn3-c2cccc(C)c2C)n(C)n1` (stereo not given) the value was 58.4% (active); for `N#Cc1c2ccc([N+](=O)[O-])cc2[n+]([O-])n1-c1ccccc1`, 75.4% (active).
`CC(=O)c1ccc(NC(=S)Nc2cccc3cnccc23)cc1`: the inhibition is 4.69%.
On the same count and under the same terms, under `COc1cc2nc(/C=C/c3cc(OC)c(OC)c(OC)c3)sc2cc1SC` stands 58.6% (active); under `Cc1nn(CC(=O)Nc2ccc(N3CCOCC3)cc2)c(C)c1Cl`, 29.8%; under `Cc1ccc(CNC(=O)CN2C(=O)NC3(CCCC3)C2=O)cc1`, 43.7% (active).
In the case of `COc1cccc(C(C)(O)c2nc(-c3ccoc3)cs2)c1` (stereo not given), the inhibition is 21.5%.
Still for that read-out and setting: under `Cc1cc(C)c2c(N)c3cccc(C)c3nc2n1` stands 45.8% (active).
The same measure, in the same setting: for `Cc1c(C#N)c(O)n(CCO)c(=O)c1N=Nc1ccccc1` the value was 41.7%; for `Nc1ccccc1Nc1ccncc1[N+](=O)[O-]`, 63.3% (active); for `Cc1c(Cl)cccc1NC(=O)CNc1ccccc1F`, 40.6%.
Same read-out and setting: for `Cc1onc(-c2c(F)cccc2Cl)c1C(=O)c1ccc(F)cc1` the value was 46.2% (active); for `CCN(CC)c1nc(C)c(C(C)=O)cc1C#N`, 57% (active); for `CC(C(=O)N1CCCc2c1c(=O)oc1ccc(O)cc21)N1CCc2ccccc2C1` (stereo not given), 32.4%.
Turning to `COc1cc(F)c(C2=CC(=O)CC(C)(C)C2)cc1F`, the inhibition is 34.5%.
Still for that read-out and setting: for `O=C(Nc1ccc(N2CCN(Cc3ccccc3F)CC2)cc1)c1ccc([N+](=O)[O-])o1` the value was 73.9% (active).
For `CN(Cc1cccs1)c1nc(-c2cccnc2)nc2ccccc12`, the inhibition was 43% (active).
Same read-out and setting: under `Cc1nc(C)c(-c2csc(Nc3cccnc3)n2)s1` stands 35.4%; under `CC(=O)Nc1cc(-c2cccc(NS(C)(=O)=O)c2)cn2c(-c3ccccc3)cnc12`, 34.3%; under `COc1cc(CNc2ccc(CNc3ncn[nH]3)cc2)ccc1OCC(=O)NC(C)(C)C`, -3.26%.
Regarding `O=C(Cc1c(Cl)cccc1Cl)Nc1ccncc1`, the inhibition was 45.4% (active).
On the same count and under the same terms, for `CC(=O)Nc1ccc(NC(=O)COC(=O)c2ccc([N+](=O)[O-])o2)cc1` the value was 51.9% (active); for `Cc1ccc(Cl)cc1NC(=O)COC(=O)CC(C)(C)C`, 60.2% (active); for `O=C(NNc1ccc([N+](=O)[O-])cc1[N+](=O)[O-])c1ccco1`, 60% (active).
With `Cc1c(NC(=O)c2cc(-c3cccs3)nc3ccccc23)c(=O)n(-c2ccccc2)n1C`, the inhibition is 18%.
The same measure, in the same setting: under `Cn1c(CN2CCN(c3ccc(Cl)cc3)CC2)nc2ccccc21` stands 52.9% (active); under `CN(C)c1ccc(C=c2c3ccccc3n3c2cc(-c2ccc(Cl)cc2)[n+]3C)cc1`, 69% (active).
On to `Cc1ccc(CNC(=O)c2ccc([N+](=O)[O-])o2)cc1`, for which the inhibition was 60.8% (active).
`COc1cc(N)c2ncccc2c1Br`: the inhibition was 26.6%.
Same read-out and setting: for `COc1ccc(-c2nnnn2-c2ccccc2OC)cc1` the value was 54.3% (active).

Tested on in another test: not listed separately
The test is described as follows: VP16 transactivation reporter inhibitors, counter-screen for LRH-1 inverse agonist project, cell-based, luminescence, high throughput (AID 651615; in the data active = inhibition above about 33%). Conditions: Gal4-VP16 luciferase reporter cells, at 3.6 µM, active compounds read high.
For the compound `Cc1ccc(C(O)(C(=O)NN(C(=O)c2ccccc2)c2ccccc2)c2ccc(C)cc2)cc1`, the inhibition was 12.3%.
On the same count and under the same terms, for `O=C(Cn1cnc2c(nnn2-c2ccccc2)c1=O)NCCc1ccccc1` the value was -7.88%; for `CC(=O)Nc1ccc(NC(=O)COC(=O)Cc2c[nH]c3ccccc23)cc1`, -15.3%.
On the same count and under the same terms, for `COc1cc2c(cc1OC)CN(C(=O)c1cc(=O)c3ccccc3o1)CC2` the value was 16%; for `COCc1cc(C)n(CC(=O)Nc2ccc(N3CCOCC3)c(Cl)c2)c(=O)c1C#N`, 6.57%; for `Cc1cc(C(=O)NC2CCCc3c2cnn3-c2cccc(C)c2C)n(C)n1` (stereo not given), 59.1% (active).
On the same count and under the same terms, under `N#Cc1c2ccc([N+](=O)[O-])cc2[n+]([O-])n1-c1ccccc1` stands -21.2%; under `CC(=O)c1ccc(NC(=S)Nc2cccc3cnccc23)cc1`, 7.24%; under `COc1cc2nc(/C=C/c3cc(OC)c(OC)c(OC)c3)sc2cc1SC`, -2.8%.
Take `Cc1nn(CC(=O)Nc2ccc(N3CCOCC3)cc2)c(C)c1Cl`: the inhibition was -1.64%.
On the same count and under the same terms, under `Cc1ccc(CNC(=O)CN2C(=O)NC3(CCCC3)C2=O)cc1` stands 0.14%; under `COc1cccc(C(C)(O)c2nc(-c3ccoc3)cs2)c1` (stereo not given), -0.14%; under `Cc1cc(C)c2c(N)c3cccc(C)c3nc2n1`, 89% (active).
Same read-out and setting: for `Cc1c(C#N)c(O)n(CCO)c(=O)c1N=Nc1ccccc1` the value was 6.91%.
Turning to `Nc1ccccc1Nc1ccncc1[N+](=O)[O-]`, the inhibition was -1.54%.
Still for that read-out and setting: under `Cc1c(Cl)cccc1NC(=O)CNc1ccccc1F` stands -6.92%.
Same read-out and setting: for `Cc1onc(-c2c(F)cccc2Cl)c1C(=O)c1ccc(F)cc1` the value was -8.21%; for `CCN(CC)c1nc(C)c(C(C)=O)cc1C#N`, 12%; for `CC(C(=O)N1CCCc2c1c(=O)oc1ccc(O)cc21)N1CCc2ccccc2C1` (stereo not given), -3.51%.
Take `COc1cc(F)c(C2=CC(=O)CC(C)(C)C2)cc1F`: the inhibition was -13.9%.
The same measure, in the same setting: under `O=C(Nc1ccc(N2CCN(Cc3ccccc3F)CC2)cc1)c1ccc([N+](=O)[O-])o1` stands 32.6% (active); under `CN(Cc1cccs1)c1nc(-c2cccnc2)nc2ccccc12`, 5.14%.
Same read-out and setting: under `Cc1nc(C)c(-c2csc(Nc3cccnc3)n2)s1` stands -47.9%; under `CC(=O)Nc1cc(-c2cccc(NS(C)(=O)=O)c2)cn2c(-c3ccccc3)cnc12`, -8.63%.
As for `COc1cc(CNc2ccc(CNc3ncn[nH]3)cc2)ccc1OCC(=O)NC(C)(C)C`, the inhibition was 15.7%.
The same measure, in the same setting: for `O=C(Cc1c(Cl)cccc1Cl)Nc1ccncc1` the value was -10%; for `CC(=O)Nc1ccc(NC(=O)COC(=O)c2ccc([N+](=O)[O-])o2)cc1`, -5.51%; for `Cc1ccc(Cl)cc1NC(=O)COC(=O)CC(C)(C)C`, -10.5%.
On the same count and under the same terms, under `O=C(NNc1ccc([N+](=O)[O-])cc1[N+](=O)[O-])c1ccco1` stands 3.35%; under `Cc1c(NC(=O)c2cc(-c3cccs3)nc3ccccc23)c(=O)n(-c2ccccc2)n1C`, 2.7%.
Still for that read-out and setting: under `Cn1c(CN2CCN(c3ccc(Cl)cc3)CC2)nc2ccccc21` stands -6.14%; under `CN(C)c1ccc(C=c2c3ccccc3n3c2cc(-c2ccc(Cl)cc2)[n+]3C)cc1`, 86.3% (active).
Take `Cc1ccc(CNC(=O)c2ccc([N+](=O)[O-])o2)cc1`: the inhibition is -5.02%.
On the same count and under the same terms, under `COc1cc(N)c2ncccc2c1Br` stands -4.59%.
Still for that read-out and setting: under `COc1ccc(-c2nnnn2-c2ccccc2OC)cc1` stands 0.37%.

The record behind these values is PubChem BioAssay.
